Data on 35 compounds can be found in PubChem BioAssay (NCATS).

The source made the active and inactive calls. The call rests on the fitted dose curve; in most records, active means well fitted curve in the direction sought with a large enough effect; inactive means no such curve, though single readings can be large or run the other way.

The target of this assay is Alpha-galactosidase (Coffea arabica) (UniProt Q42656). Description: Counterscreen for Glucocerebrosidase Inhibitors: qHTS Assay for Coffee Bean alpha-Galactosidase at pH 5.9 (AID 998). As to conditions: coffee bean alpha-galactosidase enzyme assay; series mostly up to 76.9 µM. An outline of the steps: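 Green coffee bean enzyme (2 nM) with 4-methylumbelliferyl alpha-D-galactopyranoside (80 uM) in 50 mM citric acid, 0.005% Tween-20, pH 5.9, 20 min at room temperature; compounds 0.7 nM–77 uM. Stopped at pH 10, fluorescence Ex365/Em440; Hill-fit AC50.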
Chain of Alpha-galactosidase (Coffea arabica) (Q42656 whole entry, looked up): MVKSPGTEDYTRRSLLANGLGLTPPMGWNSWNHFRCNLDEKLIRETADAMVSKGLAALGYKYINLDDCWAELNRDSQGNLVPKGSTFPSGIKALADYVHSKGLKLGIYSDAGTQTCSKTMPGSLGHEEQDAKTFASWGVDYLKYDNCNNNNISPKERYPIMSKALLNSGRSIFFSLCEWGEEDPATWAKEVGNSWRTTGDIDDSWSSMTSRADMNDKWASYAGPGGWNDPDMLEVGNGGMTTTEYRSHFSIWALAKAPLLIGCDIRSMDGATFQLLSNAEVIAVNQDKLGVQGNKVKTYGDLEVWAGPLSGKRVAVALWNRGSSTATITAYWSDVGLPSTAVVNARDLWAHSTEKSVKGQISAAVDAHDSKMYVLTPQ
(In general: Counterscreens check selectivity or assay interference.)
For `CN(C)CCOC(c1ccccc1)c1ccccc1`, the compound was classed as inactive.
As to `C[C@]12CCC(=O)C=C1CC[C@@H]1[C@@H]2C(=O)C[C@@]2(C)[C@H]1CC[C@]2(O)C(=O)CO`, the outcome was inactive.
Regarding `CN1[C@@H]2CC[C@H]1CC(OC(=O)c1c[nH]c3ccccc13)C2` (stereo not given in full), the call was inactive.
With `COc1cc(C(=O)OCCCN2CCCN(CCCOC(=O)c3cc(OC)c(OC)c(OC)c3)CC2)cc(OC)c1OC`, the result was inactive.
On to `NS(=O)(=O)c1cc2c(cc1Cl)NCNS2(=O)=O`, for which the result was inactive.
The value for `CCCCNc1c(C(=O)OCC)c(C)nc2c1cnn2CC` was “inactive”; that for `c1cc(CN2CCCCC2)cc(OCCCNc2nc3ccccc3s2)c1` was “inactive”; that for `Brc1c(NC2=NCCN2)ccc2nccnc12` was “inactive”.
The value for `CCN(CC)CCOCCOC(=O)C1(c2ccccc2)CCCC1` was “inactive”.
With `CCCn1cnc2c1c(=O)n(CCCCC(C)=O)c(=O)n2C`, the call was inactive.
Take `Cc1ccc(N(CC2=NCCN2)c2cccc(O)c2)cc1`: the compound was classed as inactive.
As for `Nc1c2c(nc3ccccc13)CCCC2`, the outcome was inactive.
As for `O=c1[nH]c2ccccc2n1CCCN1CCN(C(c2ccccc2)c2ccccc2)CC1`, the compound was classed as inactive.
The value for `Cc1cc(C(C)(C)C)c(O)c(C)c1CC1=NCCN1` was “inactive”; that for `CCc1cccc2c3c([nH]c12)C(CC)(CC(=O)O)OCC3` (stereo not given) was “inactive”.
On to `c1cnc(N2CCN(Cc3ccc4c(c3)OCO4)CC2)nc1`, for which the compound was called inactive.
Consider `OCCN1CCN(CCCN2c3ccccc3C=Cc3ccccc32)CC1`, for which the compound was classed as inactive.
The value for `C#CCN(C)Cc1ccccc1` was “inactive”; that for `O=C(O)c1cccnc1Nc1cccc(C(F)(F)F)c1` was “inactive”; that for `CN(C)CCCN1c2ccccc2Sc2ccc(C(F)(F)F)cc21` was “inactive”.
For the compound `NC(N)=NCCC[C@H](N)C(=O)O`, the compound was called inactive.
Regarding `Nc1ccn([C@H]2CC[C@@H](CO)O2)c(=O)n1`, the call was inactive.
With `CN(C)CCN(Cc1cccs1)c1ccccn1`, the outcome was inactive.
Turning to `NCCc1ccc(O)c(O)c1`, the compound was called inactive.
With `O=C(O)CP(=O)(O)O`, the call was inactive.
The value for `CC(C)NCC(O)COc1ccc(COCCOC(C)C)cc1` (stereo not given) was “inactive”; that for `O=C(CCCN1CCC(O)(c2cccc(C(F)(F)F)c2)CC1)c1ccc(F)cc1` was “inactive”.
Take `COc1ccc2c(c1)c(CC(=O)O)c(C)n2C(=O)c1ccc(Cl)cc1`: the outcome was inactive.
`COc1cc2c(cc1OC)-c1cc(=Nc3c(C)cc(C)cc3C)n(C)c(=O)n1CC2`: the call was inactive.
For the compound `NC(=O)CC[C@@H](N)C(=O)O`, the compound was classed as inactive.
In the case of `CCCCNc1ccc(C(=O)OCCN(C)C)cc1` it was “inactive”; in that of `OC(CN1CCC(Cc2ccc(F)cc2)CC1)c1ccc(Cl)cc1` (stereo not given), “inactive”.
With `C=Cc1c(C)c2cc3[nH]c(cc4nc(cc5nc(cc1[nH]2)C(C)=C5CCC(=O)O)C(CCC(=O)O)=C4C)c(C)c3C=C`, the compound was called inactive.
Turning to `COC(=O)[C@@H](N)Cc1ccc(O)c(O)c1`, the outcome was inactive.
For the compound `CSc1ccc(C(=O)c2[nH]c(=O)[nH]c2C)cc1`, the result was inactive.
